# How the values were obtained:
# Test in all cases: DAPPL (digital affinity profiling via proximity ligation, sequencing); 10 mM Tris-HCl pH 7.5, 50 mM NaCl, 1 mM DTT, 4% glycerol, room temperature, 30 min; GST-TFs on glutathione beads, 16-mer random dsDNA library, 0.1% formaldehyde crosslink after washing; high values mean tight binding
# [1] = molecular target: T1, FEV (Homo sapiens, UniProt Q99581 1-238); conditions: protein: recombinant; tags: N-terminal GST; dsDNA, one strand shown
# T1 sequence: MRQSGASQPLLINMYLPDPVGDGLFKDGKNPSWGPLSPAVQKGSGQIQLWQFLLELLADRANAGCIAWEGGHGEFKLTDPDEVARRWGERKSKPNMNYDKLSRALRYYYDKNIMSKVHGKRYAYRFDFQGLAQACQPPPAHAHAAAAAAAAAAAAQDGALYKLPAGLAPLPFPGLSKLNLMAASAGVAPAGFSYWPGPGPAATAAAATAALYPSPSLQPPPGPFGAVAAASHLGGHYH
# Outline: (§1)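 Binding signal is each hexamer's read frequency for a factor divided by its frequency in the tag-only sample. The factors were GST-fused human transcription factors from yeast, captured on glutathione beads, DNA-barcoded and pooled with that sample. Pools were incubated with 200 nmole of a random double-stranded 16-mer DNA library in Tris/NaCl/DTT/glycerol buffer at room temperature for 30 min, then washed, crosslinked with 0.1% formaldehyde, proximity-ligated with BsaI/T4 ligase (1 h, 37 °C), PCR-amplified and sequenced on an Illumina NextSeq500.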
# [2] = molecular target: ETV5 (Homo sapiens, UniProt P41161 1-510); conditions: protein: recombinant; tags: N-terminal GST; dsDNA, one strand shown
# Outline: as §1
# [3] = molecular target: HSF1 (Homo sapiens, UniProt Q00613 1-529); conditions: protein: recombinant; tags: N-terminal GST; chain copies: 3; dsDNA, one strand shown
# Outline: as §1
# [4] = molecular target: T2, SPIC (Homo sapiens, UniProt Q8N5J4 1-248); conditions: protein: recombinant; tags: N-terminal GST; dsDNA, one strand shown
# T2 sequence: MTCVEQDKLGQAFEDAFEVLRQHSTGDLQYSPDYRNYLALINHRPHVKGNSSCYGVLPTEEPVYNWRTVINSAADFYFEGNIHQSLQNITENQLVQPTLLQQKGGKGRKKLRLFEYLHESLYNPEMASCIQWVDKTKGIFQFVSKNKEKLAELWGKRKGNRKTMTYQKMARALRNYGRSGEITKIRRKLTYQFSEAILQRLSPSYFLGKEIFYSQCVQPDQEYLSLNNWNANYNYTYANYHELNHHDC
# Outline: as §1
# [5] = molecular target: ELF4 (Homo sapiens, UniProt Q99607 1-663); conditions: protein: recombinant; tags: N-terminal GST; dsDNA, one strand shown
# Outline: as §1
# [6] = molecular target: T3, ELK4 (Homo sapiens, UniProt P28324-2 1-405); conditions: protein: recombinant; tags: N-terminal GST; dsDNA, one strand shown
# T3 sequence: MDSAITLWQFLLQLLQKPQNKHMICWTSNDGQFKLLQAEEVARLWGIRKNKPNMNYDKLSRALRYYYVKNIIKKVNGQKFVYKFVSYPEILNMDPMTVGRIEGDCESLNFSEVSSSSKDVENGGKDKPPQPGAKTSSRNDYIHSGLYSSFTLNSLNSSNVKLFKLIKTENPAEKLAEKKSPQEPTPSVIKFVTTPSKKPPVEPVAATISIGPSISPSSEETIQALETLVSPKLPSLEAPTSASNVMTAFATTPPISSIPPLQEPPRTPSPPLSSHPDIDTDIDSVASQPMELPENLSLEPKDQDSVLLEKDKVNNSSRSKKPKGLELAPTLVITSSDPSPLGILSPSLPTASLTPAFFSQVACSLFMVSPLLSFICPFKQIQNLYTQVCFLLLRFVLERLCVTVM
# Outline: as §1
# [7] = molecular target: T4, ETV2 (Homo sapiens, UniProt O00321 1-342); conditions: protein: recombinant; tags: N-terminal GST; dsDNA, one strand shown
# T4 sequence: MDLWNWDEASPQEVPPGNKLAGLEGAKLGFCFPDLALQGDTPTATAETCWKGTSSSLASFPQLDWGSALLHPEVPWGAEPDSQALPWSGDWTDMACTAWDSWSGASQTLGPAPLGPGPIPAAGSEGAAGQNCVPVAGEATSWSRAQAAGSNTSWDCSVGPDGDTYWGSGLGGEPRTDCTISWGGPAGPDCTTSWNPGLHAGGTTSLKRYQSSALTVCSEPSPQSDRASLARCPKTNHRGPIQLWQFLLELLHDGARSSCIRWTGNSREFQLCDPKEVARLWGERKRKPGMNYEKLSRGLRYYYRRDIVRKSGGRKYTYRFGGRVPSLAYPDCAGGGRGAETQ
# Outline: as §1
# [8] = molecular target: T5, ELF3 (Homo sapiens, UniProt P78545 1-371); conditions: protein: recombinant; tags: N-terminal GST; dsDNA, one strand shown
# T5 sequence: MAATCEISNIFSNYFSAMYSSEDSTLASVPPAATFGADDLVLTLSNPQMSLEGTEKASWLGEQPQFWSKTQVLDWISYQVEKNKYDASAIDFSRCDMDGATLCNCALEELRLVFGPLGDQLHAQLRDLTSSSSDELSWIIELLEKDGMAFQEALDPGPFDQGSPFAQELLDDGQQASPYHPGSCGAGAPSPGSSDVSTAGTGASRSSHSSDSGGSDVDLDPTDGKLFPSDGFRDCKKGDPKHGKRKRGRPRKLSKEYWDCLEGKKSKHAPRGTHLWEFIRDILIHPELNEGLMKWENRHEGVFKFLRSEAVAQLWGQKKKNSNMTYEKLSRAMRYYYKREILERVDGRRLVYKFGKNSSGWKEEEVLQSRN
# Outline: as §1
# [9] = molecular target: CRX (Homo sapiens, UniProt O43186 1-299); conditions: protein: recombinant; tags: N-terminal GST; dsDNA, one strand shown
# Outline: as §1
# [10] = molecular target: ETV1 (Homo sapiens, UniProt P50549 1-477); conditions: protein: recombinant; tags: N-terminal GST; dsDNA, one strand shown
# Outline: as §1
# [11] = molecular target: T6, ERF (Homo sapiens, UniProt P50548 1-548); conditions: protein: recombinant; tags: N-terminal GST; dsDNA, one strand shown
# T6 sequence: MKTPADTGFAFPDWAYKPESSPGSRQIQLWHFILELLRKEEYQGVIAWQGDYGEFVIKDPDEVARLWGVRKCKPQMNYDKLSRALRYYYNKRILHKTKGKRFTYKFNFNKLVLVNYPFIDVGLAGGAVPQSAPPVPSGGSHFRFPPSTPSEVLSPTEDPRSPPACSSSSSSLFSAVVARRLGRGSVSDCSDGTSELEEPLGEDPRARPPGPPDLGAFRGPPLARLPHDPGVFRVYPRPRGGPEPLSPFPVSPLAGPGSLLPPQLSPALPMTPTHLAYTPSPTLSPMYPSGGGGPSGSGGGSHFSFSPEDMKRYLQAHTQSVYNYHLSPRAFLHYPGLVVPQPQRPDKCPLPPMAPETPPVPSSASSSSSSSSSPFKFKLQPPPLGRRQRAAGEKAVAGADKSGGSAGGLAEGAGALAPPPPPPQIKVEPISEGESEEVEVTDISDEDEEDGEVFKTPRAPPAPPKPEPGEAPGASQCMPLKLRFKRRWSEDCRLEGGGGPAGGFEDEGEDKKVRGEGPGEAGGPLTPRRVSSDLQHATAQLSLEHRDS
# Outline: as §1
# [12] = molecular target: T7, ETV3L (Homo sapiens, UniProt Q6ZN32 1-361); conditions: protein: recombinant; tags: N-terminal GST; dsDNA, one strand shown
# T7 sequence: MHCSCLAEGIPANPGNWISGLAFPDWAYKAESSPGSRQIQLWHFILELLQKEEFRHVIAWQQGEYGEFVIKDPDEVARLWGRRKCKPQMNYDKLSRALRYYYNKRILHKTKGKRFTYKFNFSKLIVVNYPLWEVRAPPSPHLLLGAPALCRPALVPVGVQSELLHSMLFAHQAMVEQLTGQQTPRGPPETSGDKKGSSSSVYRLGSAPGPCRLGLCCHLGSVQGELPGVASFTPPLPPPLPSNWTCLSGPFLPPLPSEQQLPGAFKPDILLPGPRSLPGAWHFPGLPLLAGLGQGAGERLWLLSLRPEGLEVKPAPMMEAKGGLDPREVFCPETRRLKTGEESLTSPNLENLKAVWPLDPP
# Outline: as §1
# [13] = molecular target: T8, ETS2 (Homo sapiens, UniProt P15036 1-469); conditions: protein: recombinant; tags: N-terminal GST; dsDNA, one strand shown
# T8 sequence: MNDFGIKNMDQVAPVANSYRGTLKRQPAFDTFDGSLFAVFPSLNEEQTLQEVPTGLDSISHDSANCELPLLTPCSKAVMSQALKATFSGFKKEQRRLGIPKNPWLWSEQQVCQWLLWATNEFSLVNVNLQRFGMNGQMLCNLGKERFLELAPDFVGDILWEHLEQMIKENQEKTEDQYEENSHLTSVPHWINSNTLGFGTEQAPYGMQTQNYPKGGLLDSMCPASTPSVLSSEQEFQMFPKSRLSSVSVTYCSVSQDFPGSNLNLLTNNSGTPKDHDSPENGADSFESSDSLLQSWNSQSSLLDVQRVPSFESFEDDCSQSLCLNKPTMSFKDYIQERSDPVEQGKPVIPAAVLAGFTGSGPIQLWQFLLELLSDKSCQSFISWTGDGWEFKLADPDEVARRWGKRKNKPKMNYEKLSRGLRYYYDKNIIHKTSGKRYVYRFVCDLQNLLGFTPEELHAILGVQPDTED
# Outline: as §1
# [14] = molecular target: T9, SPDEF (Homo sapiens, UniProt O95238 1-335); conditions: protein: recombinant; tags: N-terminal GST; dsDNA, one strand shown
# T9 sequence: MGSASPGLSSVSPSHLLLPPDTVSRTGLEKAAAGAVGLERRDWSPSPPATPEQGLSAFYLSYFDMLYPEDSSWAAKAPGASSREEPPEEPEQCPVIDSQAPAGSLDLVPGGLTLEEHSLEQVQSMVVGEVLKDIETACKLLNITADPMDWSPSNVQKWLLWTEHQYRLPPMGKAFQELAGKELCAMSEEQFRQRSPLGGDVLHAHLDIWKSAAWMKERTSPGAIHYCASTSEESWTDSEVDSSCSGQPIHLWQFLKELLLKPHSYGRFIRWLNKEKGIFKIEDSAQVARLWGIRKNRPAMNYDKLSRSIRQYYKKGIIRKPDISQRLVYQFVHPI
# Outline: as §1
# [15] = molecular target: T10, ETV7 (Homo sapiens, UniProt Q9Y603 1-341); conditions: protein: recombinant; tags: N-terminal GST; dsDNA, one strand shown
# T10 sequence: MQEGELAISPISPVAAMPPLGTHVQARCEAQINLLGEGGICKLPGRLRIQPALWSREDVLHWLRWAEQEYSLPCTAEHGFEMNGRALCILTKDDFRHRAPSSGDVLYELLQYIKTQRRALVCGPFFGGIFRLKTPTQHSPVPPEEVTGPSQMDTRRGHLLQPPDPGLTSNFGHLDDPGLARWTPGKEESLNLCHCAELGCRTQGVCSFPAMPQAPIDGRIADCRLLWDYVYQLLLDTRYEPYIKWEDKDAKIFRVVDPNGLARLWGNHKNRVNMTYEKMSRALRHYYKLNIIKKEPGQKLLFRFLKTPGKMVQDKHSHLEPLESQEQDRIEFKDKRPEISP
# Outline: as §1
# [16] = molecular target: T11, ELF5 (Homo sapiens, UniProt Q9UKW6-2 1-255); conditions: protein: recombinant; tags: N-terminal GST; dsDNA, one strand shown
# T11 sequence: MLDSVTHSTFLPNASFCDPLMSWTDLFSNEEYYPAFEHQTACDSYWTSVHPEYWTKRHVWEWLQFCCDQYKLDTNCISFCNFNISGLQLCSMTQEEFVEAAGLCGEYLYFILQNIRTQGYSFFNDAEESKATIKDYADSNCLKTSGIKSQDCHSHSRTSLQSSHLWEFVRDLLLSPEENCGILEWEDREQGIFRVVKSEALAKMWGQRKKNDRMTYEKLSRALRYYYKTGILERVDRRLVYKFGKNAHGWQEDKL
# Outline: as §1
# [17] = molecular target: T12, ETV3 (Homo sapiens, UniProt P41162-2 1-143); conditions: protein: recombinant; tags: N-terminal GST; dsDNA, one strand shown
# T12 sequence: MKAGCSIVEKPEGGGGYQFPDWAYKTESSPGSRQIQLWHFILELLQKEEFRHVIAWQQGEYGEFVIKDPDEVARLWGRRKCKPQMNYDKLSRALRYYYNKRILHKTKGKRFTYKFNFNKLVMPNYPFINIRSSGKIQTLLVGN
# Outline: as §1
# [18] = molecular target: ETV6 (Homo sapiens, UniProt P41212 1-452); conditions: protein: recombinant; tags: N-terminal GST; dsDNA, one strand shown
# Outline: as §1
# Sequence of ETV5 (P41161 whole entry): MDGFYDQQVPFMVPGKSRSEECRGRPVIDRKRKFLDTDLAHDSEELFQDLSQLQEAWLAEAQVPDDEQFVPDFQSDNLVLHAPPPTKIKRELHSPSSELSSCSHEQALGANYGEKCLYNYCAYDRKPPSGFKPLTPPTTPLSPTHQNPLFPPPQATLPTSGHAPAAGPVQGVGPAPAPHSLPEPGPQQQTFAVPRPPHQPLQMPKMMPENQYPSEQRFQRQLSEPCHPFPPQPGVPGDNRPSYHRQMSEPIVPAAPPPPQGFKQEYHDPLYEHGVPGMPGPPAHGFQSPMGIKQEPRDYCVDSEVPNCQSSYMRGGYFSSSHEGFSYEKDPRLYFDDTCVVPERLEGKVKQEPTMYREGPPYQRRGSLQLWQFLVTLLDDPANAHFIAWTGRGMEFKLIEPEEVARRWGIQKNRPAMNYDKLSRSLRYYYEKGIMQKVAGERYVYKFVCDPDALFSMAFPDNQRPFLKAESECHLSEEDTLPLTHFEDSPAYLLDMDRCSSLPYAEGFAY
# Sequence of HSF1 (Q00613 whole entry): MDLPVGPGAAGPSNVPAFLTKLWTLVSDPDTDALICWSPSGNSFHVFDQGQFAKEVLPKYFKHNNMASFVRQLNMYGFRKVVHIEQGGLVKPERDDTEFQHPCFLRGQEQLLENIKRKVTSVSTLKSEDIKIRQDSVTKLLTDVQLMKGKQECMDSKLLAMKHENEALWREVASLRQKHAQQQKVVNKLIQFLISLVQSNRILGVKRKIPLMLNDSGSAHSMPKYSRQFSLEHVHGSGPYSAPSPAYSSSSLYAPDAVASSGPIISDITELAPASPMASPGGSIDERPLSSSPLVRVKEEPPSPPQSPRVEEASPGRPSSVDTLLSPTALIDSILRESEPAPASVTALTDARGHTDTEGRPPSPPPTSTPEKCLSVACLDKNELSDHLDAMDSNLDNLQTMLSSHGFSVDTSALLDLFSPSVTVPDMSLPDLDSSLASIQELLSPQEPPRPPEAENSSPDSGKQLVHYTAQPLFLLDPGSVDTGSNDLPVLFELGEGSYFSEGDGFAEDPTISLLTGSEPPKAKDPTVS
# Sequence of ETV1 (P50549 whole entry): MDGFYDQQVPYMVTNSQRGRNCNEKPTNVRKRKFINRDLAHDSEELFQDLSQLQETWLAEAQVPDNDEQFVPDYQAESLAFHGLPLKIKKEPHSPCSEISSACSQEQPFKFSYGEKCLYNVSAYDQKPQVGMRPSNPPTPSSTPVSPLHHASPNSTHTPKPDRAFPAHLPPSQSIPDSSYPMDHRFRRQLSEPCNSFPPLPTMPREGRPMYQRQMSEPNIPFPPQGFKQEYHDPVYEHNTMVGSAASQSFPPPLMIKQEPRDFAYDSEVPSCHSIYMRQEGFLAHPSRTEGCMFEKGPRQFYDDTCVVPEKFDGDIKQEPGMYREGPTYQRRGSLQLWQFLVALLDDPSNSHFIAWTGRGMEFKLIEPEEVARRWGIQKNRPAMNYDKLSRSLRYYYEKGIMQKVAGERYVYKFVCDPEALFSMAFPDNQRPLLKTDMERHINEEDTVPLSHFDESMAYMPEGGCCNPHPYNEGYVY
# Sequence of CRX (O43186 whole entry): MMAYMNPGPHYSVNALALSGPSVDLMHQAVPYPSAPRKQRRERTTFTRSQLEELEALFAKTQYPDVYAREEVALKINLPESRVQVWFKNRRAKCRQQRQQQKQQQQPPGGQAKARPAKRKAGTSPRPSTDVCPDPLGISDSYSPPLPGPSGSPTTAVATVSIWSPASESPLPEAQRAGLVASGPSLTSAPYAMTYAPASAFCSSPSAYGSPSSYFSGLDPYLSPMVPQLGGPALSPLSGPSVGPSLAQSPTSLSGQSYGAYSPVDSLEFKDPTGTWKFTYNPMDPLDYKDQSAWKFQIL
# Sequence of ELF4 (Q99607 whole entry): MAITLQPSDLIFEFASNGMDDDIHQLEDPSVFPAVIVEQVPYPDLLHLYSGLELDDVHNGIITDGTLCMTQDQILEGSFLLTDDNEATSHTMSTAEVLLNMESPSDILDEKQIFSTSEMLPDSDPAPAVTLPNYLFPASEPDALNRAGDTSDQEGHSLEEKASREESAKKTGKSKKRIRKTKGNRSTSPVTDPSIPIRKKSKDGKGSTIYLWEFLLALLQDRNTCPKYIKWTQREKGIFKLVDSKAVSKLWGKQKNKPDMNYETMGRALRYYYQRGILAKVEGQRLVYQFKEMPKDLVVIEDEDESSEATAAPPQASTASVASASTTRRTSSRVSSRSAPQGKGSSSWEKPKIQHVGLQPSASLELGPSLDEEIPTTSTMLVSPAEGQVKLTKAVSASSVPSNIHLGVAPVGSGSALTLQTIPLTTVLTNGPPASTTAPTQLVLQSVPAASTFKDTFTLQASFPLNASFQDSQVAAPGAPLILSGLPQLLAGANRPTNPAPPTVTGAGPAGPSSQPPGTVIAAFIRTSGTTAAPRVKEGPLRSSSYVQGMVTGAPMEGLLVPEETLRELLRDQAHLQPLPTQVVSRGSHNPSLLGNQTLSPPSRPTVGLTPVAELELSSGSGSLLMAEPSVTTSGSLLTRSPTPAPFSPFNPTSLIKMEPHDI
# Sequence of ETV6 (P41212 whole entry): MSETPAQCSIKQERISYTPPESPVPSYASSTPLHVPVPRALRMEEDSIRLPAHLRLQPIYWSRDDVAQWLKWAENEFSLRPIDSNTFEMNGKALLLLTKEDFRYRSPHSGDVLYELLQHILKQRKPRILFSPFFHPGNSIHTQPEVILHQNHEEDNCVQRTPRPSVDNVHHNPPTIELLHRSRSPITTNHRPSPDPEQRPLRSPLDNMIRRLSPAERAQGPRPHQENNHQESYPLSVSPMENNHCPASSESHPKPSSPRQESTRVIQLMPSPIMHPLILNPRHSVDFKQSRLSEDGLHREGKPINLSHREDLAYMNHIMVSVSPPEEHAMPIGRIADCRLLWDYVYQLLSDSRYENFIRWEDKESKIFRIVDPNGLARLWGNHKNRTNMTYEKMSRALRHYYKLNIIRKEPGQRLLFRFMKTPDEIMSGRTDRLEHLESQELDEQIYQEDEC
sequence,measurement,setting,value
CGCTCT,binding signal,[1],"1.27 fold enrichment (6-mer frequency, TF over GST control)"
same,binding signal,[2],"1.34 fold enrichment (6-mer frequency, TF over GST control)"
same,binding signal,[3],"1.17 fold enrichment (6-mer frequency, TF over GST control)"
same,binding signal,[4],"1.31 fold enrichment (6-mer frequency, TF over GST control)"
same,binding signal,[5],"1.39 fold enrichment (6-mer frequency, TF over GST control)"
same,binding signal,[6],"1.07 fold enrichment (6-mer frequency, TF over GST control)"
same,binding signal,[7],"1.12 fold enrichment (6-mer frequency, TF over GST control)"
same,binding signal,[8],"1.24 fold enrichment (6-mer frequency, TF over GST control)"
same,binding signal,[9],"1.05 fold enrichment (6-mer frequency, TF over GST control)"
same,binding signal,[10],"1.25 fold enrichment (6-mer frequency, TF over GST control)"
same,binding signal,[11],"1.3 fold enrichment (6-mer frequency, TF over GST control)"
same,binding signal,[12],"1.37 fold enrichment (6-mer frequency, TF over GST control)"
same,binding signal,[13],"1.31 fold enrichment (6-mer frequency, TF over GST control)"
same,binding signal,[14],"1.25 fold enrichment (6-mer frequency, TF over GST control)"
same,binding signal,[15],"1.18 fold enrichment (6-mer frequency, TF over GST control)"
same,binding signal,[16],"1.24 fold enrichment (6-mer frequency, TF over GST control)"
same,binding signal,[17],"1.25 fold enrichment (6-mer frequency, TF over GST control)"
same,binding signal,[18],"1.26 fold enrichment (6-mer frequency, TF over GST control)"

# From paper PMC7862700, “An all-to-all approach to the identification of sequence-specific readers for epigenetic DNA modifications on cytosine”
